Common to all, as to assay: NCI-60 one-dose screen, 48 h (100 = growth as untreated, 0 = no growth, -100 = all killed)
The subject of one test is HCT-15 colon. The settings on record: 10 µM unless noted.
Another test concerns HT29 colon. The note with it: 10 µM unless noted.
The next test deals with SNB-75 CNS. The note with it: 10 µM unless noted.
For the next test, the system named is SNB-19 CNS. The note with it: 10 µM unless noted.
In another test the test system is U251 CNS. The note with it: 10 µM unless noted.
The subject of another test is PC-3 prostate. The note with it: 10 µM unless noted.
The test system of another test is SK-MEL-5 melanoma. The settings on record: 10 µM unless noted.
The next test relates to UACC-62 melanoma. The settings on record: 10 µM unless noted.
A further test deals with LOX IMVI melanoma. The settings on record: 10 µM unless noted.
The next test deals with SK-MEL-28 melanoma. The settings on record: 10 µM unless noted.
In a further test the test system is SK-MEL-2 melanoma. The note with it: 10 µM unless noted.
In a further test the test system is EKVX NSCLC. The settings on record: 10 µM unless noted.
In a further test the test system is SN12C renal. The note with it: 10 µM unless noted.
Another test deals with UO-31 renal. The note with it: 10 µM unless noted.
The next test concerns TK-10 renal. The note with it: 10 µM unless noted.
The test system of another test is ACHN renal. The settings on record: 10 µM unless noted.
A further test concerns CAKI-1 renal. The settings on record: 10 µM.
The test system of a further test is CCRF-CEM leukemia. The settings on record: 10 µM unless noted.
Another test has as its system MOLT-4 leukemia. The note with it: 10 µM unless noted.
The next test relates to A498 renal. The settings on record: 10 µM unless noted.

This is part of a sample that, as a whole, favours compounds with a hit. Of some 83,000 tested, about 20% had one in any assay.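 Treatment: one concentration, 48 hours, 96-well format. Scoring: percent growth, with anything below 10 considered active.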 A number with no mark means an inactive call. The source made the active and inactive calls.

As for `COc1ccc(Cn2cc3c(c2-c2ccccc2)CCCc2cnoc2-3)cc1`, the growth in the test with HCT-15 colon was 32.5%; in the test on HT29 colon, 20.4%; in the test on SNB-75 CNS, 51.2%; with SNB-19 CNS, 61%; with U251 CNS, 57.7%; in the test on PC-3 prostate, 60%. In addition, the growth with SK-MEL-5 melanoma was 50.1%; in the test on UACC-62 melanoma, 42.7%; in the test on LOX IMVI melanoma, 53.5%; in the test with SK-MEL-28 melanoma, 62%; in the test with SK-MEL-2 melanoma it was 80.2%; in the test with EKVX NSCLC, 69.2%. The growth with SN12C renal was 79.8%; with UO-31 renal, 57.1%; in the test on TK-10 renal, 91.8%; in the test on ACHN renal, 58.9%; with CAKI-1 renal it was 46.1%; with CCRF-CEM leukemia, 61.3%. Besides, in the test on MOLT-4 leukemia, the growth is 61.7%.

Take `O=C(Cn1cc(CN2C(=O)c3ccc([N+](=O)[O-])cc3C2=O)nn1)Nc1ccccc1Br`: the growth with HCT-15 colon is 102%; in the test with HT29 colon, 112%; in the test on SNB-75 CNS, 87.5%; in the test on SNB-19 CNS it was 102%; in the test on U251 CNS, 109%; in the test with PC-3 prostate, 102%. Further, the growth in the test with SK-MEL-5 melanoma was 104%; with UACC-62 melanoma, 90.7%; in the test on LOX IMVI melanoma, 116%; with SK-MEL-28 melanoma it was 108%; in the test on SK-MEL-2 melanoma it was 114%; in the test with EKVX NSCLC it was 105%. The growth was 103% in the test with SN12C renal; 88.1% in the test with UO-31 renal; 104% in the test with TK-10 renal; 108% in the test with ACHN renal; 103% in the test with CAKI-1 renal; 101% with A498 renal. In the test with MOLT-4 leukemia, the growth is 105%.

`C#CCOc1ccccc1C(Nc1ccccc1)c1nnnn1C1CCCCC1` (stereo not given): the growth is 95.5% with HCT-15 colon; 105% in the test with HT29 colon; 102% with SNB-75 CNS; 94.7% in the test with SNB-19 CNS; 99.9% in the test on U251 CNS; 92.6% in the test on PC-3 prostate. Also, the growth with SK-MEL-5 melanoma was 99.6%; in the test on UACC-62 melanoma it was 63.3%; with LOX IMVI melanoma, 95.4%; in the test on SK-MEL-28 melanoma it was 101%; in the test with SK-MEL-2 melanoma it was 110%; in the test on EKVX NSCLC, 95.9%. Also, the growth in the test on SN12C renal is 104%; with UO-31 renal, 78.5%; in the test with TK-10 renal it was 106%; with ACHN renal, 93.9%; with CAKI-1 renal, 59.6%; with A498 renal, 104%. The results for the growth in the test with CCRF-CEM leukemia and in the test on MOLT-4 leukemia were 92.7% and 88.3%, respectively.

In the case of `CCOC(=O)C1=C(C)Nc2nnc(Nc3ccccc3)n2C1c1ccccc1` (stereo not given), the growth with HCT-15 colon was 58.1%; in the test on HT29 colon, 79.4%; in the test on SNB-75 CNS, 70.5%; in the test with SNB-19 CNS, 81.6%; with U251 CNS, 45.4%; with PC-3 prostate, 73.5%. Moreover, the growth in the test on SK-MEL-5 melanoma was 89.9%; in the test with UACC-62 melanoma, 75.3%; in the test with LOX IMVI melanoma it was 59.2%; in the test on SK-MEL-28 melanoma it was 89.9%; with SK-MEL-2 melanoma it was 99.7%; with EKVX NSCLC, 69%. Further, the growth with SN12C renal is 30.5%; in the test on UO-31 renal, 69.5%; with TK-10 renal it was 81.8%; in the test on ACHN renal, 14.7%; in the test on CAKI-1 renal, 69%; in the test on CCRF-CEM leukemia it was 69.5%.

Take `NS(=O)(=O)c1ccc(-n2cc(CC=O)nn2)cc1`: the growth in the test on HCT-15 colon was 99.8%; in the test with HT29 colon it was 101%; in the test on SNB-75 CNS, 90.1%; with SNB-19 CNS, 102%; in the test on U251 CNS, 102%; in the test with PC-3 prostate, 100%. Further, the growth in the test with SK-MEL-5 melanoma is 100%; in the test on UACC-62 melanoma it was 95.7%; in the test on LOX IMVI melanoma it was 98.9%; in the test with SK-MEL-28 melanoma, 114%; in the test with SK-MEL-2 melanoma, 109%; with EKVX NSCLC it was 99.2%. Moreover, the growth is 106% in the test with SN12C renal; 87.7% in the test with UO-31 renal; 98.5% in the test with TK-10 renal; 107% with ACHN renal; 92.2% in the test with CAKI-1 renal; 96% with A498 renal. The results for the growth with CCRF-CEM leukemia and with MOLT-4 leukemia were 110% and 103%, respectively.

With `O=C(NCCCCCCNC(=O)c1c2c(nc3ccccc13)-c1cccnc1SC2)c1c2c(nc3ccccc13)-c1cccnc1SC2`, the growth with HCT-15 colon is 74.8%; in the test on HT29 colon, 53.7%; in the test on SNB-75 CNS, 62.9%; in the test with SNB-19 CNS, 66.5%; with U251 CNS it was 77.6%; with PC-3 prostate, 81%. For the same compound, the growth in the test with SK-MEL-5 melanoma was 84.3%; in the test with UACC-62 melanoma, 12.2%; in the test on LOX IMVI melanoma, 78.6%; in the test on SK-MEL-28 melanoma it was 27.7%; in the test on SK-MEL-2 melanoma, 5.25% (active); in the test on EKVX NSCLC it was 49.1%. Also, the growth in the test on SN12C renal was 73.8%; with UO-31 renal, 38.8%; in the test with TK-10 renal, 145%; in the test with ACHN renal, 65.8%; with CAKI-1 renal, 61.5%; in the test with A498 renal, 76.5%. Also, in the test on MOLT-4 leukemia, the growth is 88.1%.

`COc1ccc2oc3c4[nH]c5ccccc5c4c4c(c3c2c1)C(=O)N(O)C4=O`: the growth with HCT-15 colon was 105%; in the test on HT29 colon, 104%; in the test with SNB-75 CNS, 89.1%; in the test with SNB-19 CNS it was 95.2%; with U251 CNS it was 106%; in the test with PC-3 prostate it was 85.8%. The growth with SK-MEL-5 melanoma is 101%; in the test with UACC-62 melanoma, 94.6%; in the test on LOX IMVI melanoma it was 116%; with SK-MEL-28 melanoma it was 106%; in the test with SK-MEL-2 melanoma, 107%; with EKVX NSCLC, 97.8%. For the same compound, the growth with SN12C renal was 94.7%; in the test on UO-31 renal it was 82.2%; in the test with TK-10 renal, 140%; in the test with ACHN renal, 97.9%; in the test on CAKI-1 renal it was 80.4%; in the test on A498 renal, 75.4%. In addition, the growth in the test on CCRF-CEM leukemia was 91.4%; in the test on MOLT-4 leukemia it was 116%.

Values taken from PubChem BioAssay (NCI).
